PKM2 act – qHTS Assay for Activators of Human Muscle isoform 2 Pyruvate Kinase. purified PKM2, Kinase-Glo ATP luminescence, activation; response scale: 0% is enzyme alone, no compound. Potency, µM (top dose mostly 57.5 µM), for the others: top-dose activation, actives largely listed as activators. actives 0.34% (n = 260,000); further: potency means the concentration at half of the fitted maximal effect; on the % scale 0 is the no-effect control and ±100 the full control effect; nearly all actives have a fitted effect of over 55% in size
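hPK-M2, >95% pure; 0.1 mM ADP / 0.5 mM PEP final; imidazole pH7.2 buffer w/ 7 mM MgCl2, 50 mM KCl; 1 h RT; Kinase-Glo lum. Intermediate enzyme activity for dual inhibitor/activator qHTS.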
aGal spleen mod – qHTS Assay for Inhibitors and Activators of Human alpha-Galactosidase From Spleen Homogenate; Alpha-galactosidase A (Homo sapiens), P06280; human spleen homogenate, 4MU-alpha-Gal fluorescence, 40 min; Potency, µM (series often up to 80 µM), inactives show top-dose activity change, negative = inhibition, most hits filed as inhibitors; actives 0.008% (n = 240,000); AID 2107, 2009;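 further: potency means the concentration at half of the fitted maximal effect; 0% = enzyme with vehicle and -100% = no enzyme basal signal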
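Spleen homogenate 1 ug + cpd (titration) + 4-MU-alpha-D-galactopyranoside 1 mM; 37C 40 min; 50 mM citrate/phosphate pH 5.0, 0.01% Tween-20; stop pH 10; fluorescence 365/440; AC50 via Hill.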
HttQ103 aggreg – qHTS Multiplex Assay to Identify Dual Action Probes in a Cell Model of Huntington: Aggregate Formation (GFP) | actives 1.1% (n = 220,000) | Potency, µM (highest dose often 46.1 µM), for the others: at the highest dose activity change, negative = inhibition, hits mostly inhibitors | PC12 HttQ103-GFP aggregates, Acumen cytometry, 40 h; further: potency means the concentration at half of the fitted maximal effect; on the % scale 0 is the no-effect control and ±100 the full control effect; nearly all actives have a fitted effect of over 60% in size
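Read-out: GFP aggregate count by laser scanning cytometer (488 nm excitation, 500-530 nm emission, 1–25 µm objects >6 SD above background). Cells: PC12, inducible HTTex1-Q103-GFP, 100 nM tebufenozide; compounds titrated.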
HTT ATP protect – qHTS Multiplex Assay to Identify Dual Action Probes in a Cell Model of Huntington: Cytoprotection (ATP); PC12 HTT-Q103 induced, cytoprotection, ATP luminescence, 40 h; Potency, µM (titrated, usually from 56.4 µM), without a hit: cytoprotection (ATP increase), usual class: activators; actives 0.14% (n = 230,000); AID 1471, 2008; further: potency means the concentration at half of the fitted maximal effect; % of control where 0% means no effect; nearly all actives have a fitted effect of over 45% in size
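Stable PC12 Q103-GFP cells in serum-supplemented, phenol red-free DMEM; induction by tebufenozide at 100 nM final; compound dose series; cell viability quantified luminescently from ATP.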
GLA inh pH 4.5 – qHTS Assay for Inhibitors of Human alpha-Galactosidase at pH 4.5. purified enzyme, 4-MU-alpha-Gal fluorescence, pH 4.5. Alpha-galactosidase A (Homo sapiens), P06280. activity change, negative = inhibition, % at 105 µM. 230,000 tested, under 10 active;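 further: 0% = full activity with enzyme and -100% = basal without enzyme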
Target sequence (P06280 whole entry, looked up): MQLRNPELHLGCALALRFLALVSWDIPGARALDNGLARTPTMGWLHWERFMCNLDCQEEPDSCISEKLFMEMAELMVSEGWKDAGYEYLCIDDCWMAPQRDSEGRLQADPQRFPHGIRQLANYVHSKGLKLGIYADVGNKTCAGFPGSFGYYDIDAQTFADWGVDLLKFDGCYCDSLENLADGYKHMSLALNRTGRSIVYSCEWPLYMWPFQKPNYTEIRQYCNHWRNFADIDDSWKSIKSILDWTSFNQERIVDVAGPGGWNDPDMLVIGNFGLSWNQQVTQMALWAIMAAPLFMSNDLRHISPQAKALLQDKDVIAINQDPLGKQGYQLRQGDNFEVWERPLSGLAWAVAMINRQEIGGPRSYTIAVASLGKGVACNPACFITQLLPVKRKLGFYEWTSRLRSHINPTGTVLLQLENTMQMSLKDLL
An asterisk follows results filed as active; u = inconclusive; x = no result shown; [ ] = dose if it differs, or a comment. Compounds with a hit are over-represented: about 1.2% of the library has one in this group of screens. The call rests on the fitted dose curve; in most records, active means well fitted curve in the direction sought with a large enough effect; inconclusive means small, poorly fitted or top-dose-only effect, or another doubt; inactive means no such curve, though single readings can be large; an effect the other way counts as inactive or inconclusive.

SMILES	PKM2 act	aGal spleen mod	HttQ103 aggreg	HTT ATP protect	GLA inh pH 4.5
C[C@@H]1O[C@H]2C3=C(C(=O)[C@H]4O[C@@H]4[C@H]3O)[C@@H]1[C@@H]1[C@@H](C)OC=C3[C@H](O)[C@H]4O[C@@H]4/C(=N\OCc4ccccc4)[C@]312	x	7%[17.5 µM]	x	17%[10 µM]	x
Cc1cc(C)c(S(=O)(=O)NCc2ccccn2)c(C)c1	-2%	x	x	x	x
O=C1O[C@@H]([C@H](O)[C@H](O)[C@H](O)CO)[C@@H](O)[C@@H]1O	x	x	x	-8%[10 µM]	x
CCOC(=O)c1nc(-c2ccc(OC)c(OC)c2)no1	-2%	-12%	0.63µM*	-77%[10 µM]	-3
COc1cccc(-c2nnc(SC(C(=O)c3c[nH]c4ccccc34)c3ccccc3)n2C)c1 (configuration not stated)	-6%	-4%	u	x	-7
COC(=O)C/C=C\[C@@H](C)[C@@H](/C=N\OC[C@@H](C)[C@H](OCc1ccccc1)C(C)C)NS(=O)(=O)c1ccc(C)cc1	x	5%[17.5 µM]	x	u	x
COc1ccc(CNC(=O)c2c(C)nc3ccccn23)cc1	u	-6%	25µM*	22%[10 µM]	-1
Clc1ccc(-c2csc(=Nc3cccnc3)n2CCCn2ccnc2)cc1Cl	1%	6%	11µM*	-17%[10 µM]	9
O=C1C(Nc2ccc(O)cc2)=C/C(=N/S(=O)(=O)c2cccs2)c2ccccc21	-26%	12%	2.5µM*	-57%[10 µM]	4
CCN1/C(=C/c2cc[n+](C)cc2)C=Cc2cc(C)ccc21	10%	-3%	8.9µM*	-59%[10 µM]	-9
COc1ccc(-c2csc3c2[N+]2=CCC=C2C3=O)cc1	x	x	x	-52%[10 µM]	x
O=C(O)c1cccc(N=Nc2c(S(=O)(=O)O)ccc3c2C(=O)c2ccccc2C3=O)c1O	x	x	x	-3%[10 µM]	x
CC(C)(C)NC(=O)C(c1ccncc1)N(Cc1ccc(F)cc1)C(=O)c1ccc(-c2ccccc2)[nH]1 (configuration not stated)	28µM*	-6%	-20%	u	-12
O=C(Nc1cccc(C(=O)N2CCN(Cc3ccccc3)CC2)c1)c1ccccc1	u	-8%	11µM*	-11%	-2
Cc1cccc(NC(=O)COC(=O)c2cc(C)oc2C)c1	0%	15%	13µM*	15%	-12
COc1ccc(CC(=O)Nc2ccc3c(c2)CCC3)cc1OC	-9%	-14%	13µM*	2%	-5
CN1C(=O)C2(c3ccccc31)C1CCCC=C1C(C#N)=C(N)C2(C#N)C#N (configuration not stated)	-30%	-22%	x	20µM*	-25
COc1ccc2cc1Oc1ccc(cc1)CC1c3c(cc(OC)c4c3Oc3cc5c(cc3O4)CCNC5C2)CCN1C (configuration not stated)	-13%	-10%	4µM*	-96%[10 µM]	-9
COc1ccc(C2CC(c3ccc4ccccc4c3)=NN2C(=O)CNC2CCCCC2)cc1 (configuration not stated)	-3%	-3%	-6%	-20%	-15
COc1cc(CC(=O)Nc2ccc(Cl)c(C(F)(F)F)c2)cc(OC)c1OC	-1%	-14%	10µM*	22%[10 µM]	5
CC1=C(Cl)C2=NS(=O)(=O)CCN2C=C1Cl	8%	18%	0.11µM*	x	-2
COCCn1c(C(=O)N2CCCC2)cc2c1C[C@H]1CN(C(=O)c3ccccc3)[C@@](Cc3ccccc3)(C(=O)OC)[C@@H]21	-1%	-3%	x	9%	-4
Cc1ccc(C(C(=O)NCC2CCCO2)N(Cc2ccccc2)C(=O)c2ccc(-c3ccccc3)[nH]2)o1 (configuration not stated)	-17%	4%	0.13µM*	x	-14
CCNc1ncc2nc(-c3cccs3)c(=O)n(CCc3ccccc3)c2n1	x	13%	x	1.4µM*	x
CC(C)(C)c1ccc(C(O)CCCN2CCC(C(O)(c3ccccc3)c3ccccc3)CC2)cc1 (configuration not stated)	8%	-6%	22µM*	-99%	-3
SMILES	PKM2 act	aGal spleen mod	HttQ103 aggreg	HTT ATP protect	GLA inh pH 4.5
C[C@@H](C(=O)NCc1ccc(C(F)(F)F)nc1)[C@H]1C[C@]1(C)[C@H](NC(=O)OCc1ccccc1)c1ccccc1	-14%	-4%	x	18%	-12
Cc1ccc(S(=O)(=O)Nc2ccc3c(c2)n(C)c(=O)n3C)cc1	10%	x	x	x	x
O=C1OC(O)C(C(Cl)Cl)=C1Cl (configuration not stated)	x	-24%	x	-56%	x
COC(=O)c1cccc2c1-c1ccccc1/C2=N/O	-11%	0%	10µM*	22%	-6
OC[C@@H]1O[C@@H](n2cnc3c(NCCc4ccccc4)ncnc32)[C@@H](O)[C@H]1O	x	x	x	-27%[1.9 µM]	x
C/C(=N\N1C(=O)c2ccccc2NC1c1ccco1)c1ccccc1O (configuration not stated)	9%	1%	7.1µM*	-184%	3
Cc1cc(N2CCOCC2)c2c(N)c(Br)cc(C)c2n1	-2%	3%	2µM*	-26%	-8
Cc1cc(F)ccc1OC1C=CC(c2ccc3c(c2)OCO3)OC1CO (configuration not stated)	x	-3%[17.5 µM]	x	-12%[10 µM]	x
O=C1CSC(=S)N1/N=C/c1cccnc1	-5%	1%	0.89µM*	x	-5
O=C(/C=C/c1cccs1)c1ccc(Br)cc1	3%	6%	3%	-11%	2
N#C/C(=C/c1ccc(N2CCOCC2)o1)c1ccc(Br)cc1	14µM*	5%	u	10%	2
COc1ccc(C2c3c(ncn(CCN4CCOCC4)c3=N)Oc3ccc4ccccc4c32)cc1OC (configuration not stated)	20µM*	2%	13%	-41%	-4
CC(=O)N1CCC2(CC1)CCN(c1ccccc1)CC2	x	-13%	x	-61%	x
CC(=O)c1cccc(S(=O)(=O)N2CCC(c3nc4ccccc4[nH]3)CC2)c1	0%	x	x	x	x
CCOC(=O)c1c(C)n(-c2ccc(C)cc2)c2c(CC(C)=O)c(Br)c(OC)c(O)c12	8%	6%	-3%	-46%	0
COc1ccc(C(=O)N2CCC3(CCN(Cc4cc(C(F)(F)F)cc(C(F)(F)F)c4)CC3)CC2)cc1	x	3%	x	u	x
O=C(NCc1ccc(/C=c2\sc3n(c2=O)CCN=3)o1)C(=O)Nc1ccccc1	20µM*	-3%	12%	x	5
COc1ccc(NC(=O)/C(C#N)=C\c2cc(C)n(-c3ccc(Oc4ccc([N+](=O)[O-])cn4)cc3)c2C)cc1	-2%	2%	-10%	-19%	1
COc1cc(C(=O)O[C@H]2C/C(C)=C/CC/C(C)=C/[C@@H](O)C2C(C)C)ccc1O (some centres not stated)	x	-2%	x	x	x
COCc1cc(C)nc(OCC(=O)N/N=C/c2ccc(O)cc2O)c1C#N	2%	6%	u	23%	-7
NCC(=O)N[C@H](CO)C(=O)O	x	x	x	-12%[10 µM]	x
O=C(O)c1cc(N=Nc2ccc([N+](=O)[O-])cc2)ccc1O	x	-5%	x	-24%[10 µM]	x
Cc1c(/C=N/NC(=O)c2cccnc2)c2ccccc2n1Cc1ccccc1	-2%	2%	10µM*	5%[10 µM]	3
CCCCCCCCCn1c2c(c(=N)c3c1CCC3)CCCC2	-3%	-23%	-33%[9.22 µM]	-76%[10 µM]	5
O=C(c1cccc(Cl)c1)N1CCN(c2ccccn2)CC1	-1%	0%	4%	5%	2

Source: PubChem BioAssay
